High-throughput results as filed in PubChem BioAssay.
VDR inhibitor – blocks the human vitamin D receptor. P11473. Potency, µM, for the others: max response, negative = inhibition, usual class: inhibitors. hit rate 0.93% among 400,000. VDR-SRC2-3 peptide fluorescence polarization, 2 h
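Reagent solutions, kept cold and dark, are dispensed first; compounds are then pinned in at 23 nl, plates briefly spun, and incubated 2 h at ambient temperature. Inhibition of VDR–SRC2-3 peptide binding is read by fluorescence polarization.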
PLK1 PBD block – PLK1 (human) polo-box domain binding inhibition; Plk1 PBD binding of FITC phosphopeptide, fluorescence polarization; Potency, µM, inactives show max response, negative = inhibition, actives largely listed as inhibitors; hit rate 2.8% among 360,000; AID 720504; also: series mostly up to about 57 µM; nearly all actives have a fitted effect of over 65% in size
Target sequence (P53350 whole entry, looked up, the tested form may be a part): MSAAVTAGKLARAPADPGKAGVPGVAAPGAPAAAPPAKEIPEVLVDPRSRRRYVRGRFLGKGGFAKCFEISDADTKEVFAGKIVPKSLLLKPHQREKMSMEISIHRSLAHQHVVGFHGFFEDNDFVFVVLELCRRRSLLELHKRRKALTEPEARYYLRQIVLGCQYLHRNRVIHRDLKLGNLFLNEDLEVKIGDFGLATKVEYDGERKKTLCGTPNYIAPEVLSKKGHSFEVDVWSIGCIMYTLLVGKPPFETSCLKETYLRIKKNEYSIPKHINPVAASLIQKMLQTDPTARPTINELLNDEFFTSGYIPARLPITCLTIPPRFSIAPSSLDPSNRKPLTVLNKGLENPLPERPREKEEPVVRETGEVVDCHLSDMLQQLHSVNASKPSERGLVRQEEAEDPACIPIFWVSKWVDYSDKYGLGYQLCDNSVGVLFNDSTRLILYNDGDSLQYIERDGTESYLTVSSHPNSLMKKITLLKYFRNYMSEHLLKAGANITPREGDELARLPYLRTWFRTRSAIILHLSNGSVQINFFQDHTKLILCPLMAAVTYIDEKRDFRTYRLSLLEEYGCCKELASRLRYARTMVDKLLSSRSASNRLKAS
TDP1 cell CPT – DT40-hTDP1 cell growth loss with CPT; Potency, µM (top dose mostly 46.2 µM), inactives show at the top dose activity change, negative = growth inhibition, usual class: inhibitors; chicken DT40 Tdp1-/-;hTDP1 cells + 20 nM CPT, ATP luminescence, 48 h; AID 686979; hit rate 12% among 420,000; also: nearly all actives have a fitted effect of over 55% in size
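Chicken DT40 Tdp1-/- cells stably complemented with human TDP1 were seeded at 400 cells/well in medium containing 20 nM camptothecin, exposed to pin-transferred compounds, and grown at 37 °C for at least 48 hr. Viability was read as ATP luminescence.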
GCN5L2 inh – GCN5L2 (KAT2A) acetyltransferase inhibition; Q92830; AID 504327; GCN5L2 HAT assay, ThioGlo1 CoA-SH fluorescence; hit rate 0.21% among 390,000; Potency, µM (highest dose often 58.9 µM), for the others: top-dose activity change, negative = inhibition, actives largely listed as inhibitors
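ThioGlo1-coupled HAT assay: 20nM GCN5L2, 70uM acetyl-CoA, 75uM H3(1-25) peptide, pH 7.5. Fluorescence read at 340/540nm at start and after 20 min at room temperature.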
TDP1 block – inhibitors of human tyrosyl-DNA phosphodiesterase TDP1; Q9NUW8; recombinant TDP1, AlphaScreen DNA substrate cleavage; Potency, µM (doses to about 130 µM), for the others: at the highest dose activity change, negative = inhibition, usual class: inhibitors; hit rate 0.28% among 350,000; AID 485290; also: nearly all actives have a fitted effect of over 40% in size
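Here, a 5' biotin and 3' phosphotyrosine-FITC DNA oligonucleotide reports Tdp1 activity: intact substrate bridges AlphaScreen beads, while cleavage leaves a 3' phosphate and drops signal. All incubations at room temperature.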
TDP1 cell noCPT – qHTS for Inhibitors of human tyrosyl-DNA phosphodiesterase 1 (TDP1): qHTS in cells in absence of CPT; DT40 Tdp1-/- hTDP1 cells, no CPT, ATP luminescence, 48 h; Potency, µM (top dose mostly 46.2 µM), for inactives: top-dose activity change, negative = growth inhibition, most hits filed as inhibitors; hit rate 15% among 420,000; AID 686978, 2013; also: nearly all actives have a fitted effect of over 55% in size
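Compound effects on proliferation are scored in DT40 Tdp1-/-;hTDP1 cells in the absence of CPT. ATP levels (CellTiter-Glo luminescence) are recorded after a ≥48 hr, 37 °C incubation.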
* = called active by the depositor; ? = inconclusive; . = not tested or not shown; [ ] = remark or other dose. A selection: hits, their analogues and other compounds. The true share with any hit is near 18%. Calls follow the shape of the dose curve; as a rule, active = well fitted curve in the direction sought with a large enough effect; inconclusive = small, poorly fitted or top-dose-only effect, or another doubt; inactive = no such curve, though single readings can be large; an effect the other way counts as inactive or inconclusive. % is scaled to controls: 0 for no effect and ±100 for the full control effect; potency is read from the fitted curve at half-maximal effect.

SMILES	VDR inhibitor	PLK1 PBD block	TDP1 cell CPT	GCN5L2 inh	TDP1 block	TDP1 cell noCPT
COc1ccccc1NC(=O)NC(=O)c1ccccc1	-4%	-4%	-28%	-6%	1%	?
Cc1ccc(-n2c(=O)c3c(c4cc(C)ccc4n3C)n(CC(=O)Nc3ccc(F)cc3)c2=O)cc1	-3%	.	?	-1%	6%	?
Oc1ccccc1/C=N/Nc1nccnc1Cl	3%	0%	4.6µM*	-9%	8%	2.9µM*
CN(CC(=O)Nc1cccc(F)c1)CC(=O)Nc1cccc(S(=O)(=O)N2CCCCC2)c1	-16%	-4%	?	-12%	-2%	21µM*
COc1ccc([C@H]2N[C@]3(CCCN(Cc4ccco4)C3=O)[C@H]3C(=O)N(Cc4ccccc4)C(=O)[C@@H]23)cc1	.	-3%	3%	.	.	-13%
C=CCN(Cc1cccs1)C(=O)COc1ccc2c(c1)OCO2	9%	-4%	-29%	0%	2%	?
O=C(Nc1ccc(F)cc1)C(c1ccccc1OC(F)(F)F)N1CCN(c2cccc(C(F)(F)F)n2)CC1 (stereo not drawn)	.	-23%	?	.	.	?
CCCc1c(C(=O)N/N=C/c2cccc(OCc3ccc(F)cc3)c2)nnn1-c1nonc1N	15%	5%	-22%	6%	1%	1%
Cc1ccccc1CN(C)CC(=O)NC(C)CCc1ccccc1 (stereo not drawn)	-3%	-14%	?	-7%	1%	16µM*
O=C(c1cccn(Cc2ccc(C(F)(F)F)cc2)c1=O)N1CCOCC1	-3%	27µM*	1%	-8%	-2%	-3%
CCOC(=O)C(C)Sc1nc2c(c(=O)[nH]c(=O)n2C)n1Cc1ccc(Cl)cc1 (stereo not drawn)	89µM*	21µM*	-1%	-5%	2%	-9%
CCCCNc1c(-c2ccc(SC3CCCCC3)c(OC)c2)nc2ccc(C)cn12	-15%	2%	23µM*	?	4%	18µM*
CCCN1C(=O)C(Cc2nc3ccccc3c(=O)n2CC)c2cc(Br)ccc21 (stereo not drawn)	-9%	.	1.2µM*	-2%	9%	1.2µM*
CCN(CC)c1nc2c(c(=O)n(C)c(=O)n2C)n1CCCc1ccccc1	?	-2%	21µM*	-1%	.	23µM*
COC(=O)C1=C[C@@H](C(=O)OC)C2C3=C(C(=O)[C@@]2(C)NC(=O)c2ccccc2)[C@H](C)[C@@H]2C(=O)N(C)C(=O)[C@@H]2[C@@H]3C1 (stereo partly drawn)	-29%	.	.	.	3%	.
Cc1cccc(OCc2nnc(SCC(=O)O)n2-c2ccccc2)c1	8%	-8%	-2%	-2%	.	0%
O=C(c1cc(-c2cccnc2)nc2ccc(Br)cc12)N1CCN(c2ncccn2)CC1	13%	-9%	?	-4%	-2%	18µM*
CSc1nc2ccccc2cc1/C=C(\C#N)c1ccccc1	-4%	0%	?	-17%	-2%	?
CCC(=O)NCC(c1cccs1)N1CCOCC1 (stereo not drawn)	-3%	-3%	?	1%	2%	-11%
CCCOc1ccc(F)cc1-c1cc(C(=O)Nc2ccc(OC)cc2C)[nH]n1	.	4%	?	.	.	?
COCCOC(=O)c1c(C)nc(SCC(=O)Nc2cccc3ccccc23)c(C#N)c1-c1ccco1	-6%	-7%	?	-2%	6%	29µM*
Cc1cc(-n2c(C)cc(C(=O)COc3ccc(Cl)cc3C(N)=O)c2C)no1	9%	-1%	?	-2%	1%	?
O=c1c(-c2ccccc2)nc2cnc(N3CCOCC3)nc2n1Cc1ccc(F)cc1	4%	.	-15%	-7%	.	-2%
O=C1NC[C@H](Cc2ccccc2)N(C[C@H]2CCCN2C[C@H](Cc2ccccc2)N2C[C@H](Cc3ccccc3)N(CCc3ccccc3)C(=O)C2=O)C1=O	-13%	-2%	?	.	.	16µM*
Cc1nn(C)c(C)c1NS(=O)(=O)c1ccc(Cl)cc1	-3%	2%	-27%	1%	0%	-27%
SMILES	VDR inhibitor	PLK1 PBD block	TDP1 cell CPT	GCN5L2 inh	TDP1 block	TDP1 cell noCPT
COc1cccc(NS(=O)(=O)c2ccc(C)c(C(=O)N3CCCCC3)c2)c1	1%	-6%	?	-8%	4%[56.1 µM]	-13%
CCC[C@H]1CN(c2ccc(Br)cc2)C(=O)[C@@H]1CC(=O)Nc1ccccc1	.	2%	?	.	.	?
COc1ccc(C(=O)N2CCCC(N3CCN(c4ccccc4F)CC3)C2)c(OC)n1 (stereo not drawn)	?	30µM*	?	-27%	1%	?
CC(C)(C)OC(=O)N1CCC(c2c(C(=O)Nc3cccc(C(F)(F)F)c3)cnn2-c2ccc(F)cc2F)CC1	3%	.	?	-6%	5%	?
Cc1cc(C)cc(NC(=O)CN2CCc3cc4c(cc3C2C)OCCCO4)c1 (stereo not drawn)	2%	-3%	?	-5%	1%	?
COCCN1C(=O)Cc2c1nc(N)c1c(N)nc(N3CCN(c4ccc(F)cc4)CC3)c(C#N)c21	-11%	-25%	8.2µM*	-2%	3%	2.1µM*
COc1ccccc1-c1ccnc(-n2ncc(C(=O)N(C)CCc3ccccn3)c2C)n1	.	.	8%[9.04 µM]	.	.	8%
COc1cccc(-n2c(SCC(=O)N3CCc4ccccc43)nc3c([nH]c4ccccc43)c2=O)c1	7%	.	7.3µM*	-3%	4%	10µM*
Cn1nc(C(C)(C)C)cc1C(=O)N1CCCCC1c1cc(C(=O)NCc2cccnc2)no1 (stereo not drawn)	.	-6%	23µM*	.	.	21µM*
O=[N+]([O-])c1cc(-c2csc(NCCc3nc4cc(C(F)(F)F)ccc4n3CCCO)n2)ccc1Cl	-12%	-8%	?	.	.	?
Cc1ccccc1Cn1cc(CCC(=O)NC(C)c2ccccc2)c2ccccc21 (stereo not drawn)	19%	.	13µM*	0%	10%	23µM*
C=CC1=C2C=C(C3CC3)N(Cc3ccc4c(c3)OCO4)C=C2C(=O)C(C)(OC(=O)c2ccco2)C1=O (stereo not drawn)	.	.	.	.	4%[12.3 µM]	.
CCN1CCN(C2=C(NS(=O)(=O)c3ccc(C)cc3)C(=O)c3ccccc3C2=O)CC1	-3%	-21%	12µM*	-14%	6%	21µM*
CC(C)c1ccc(C(=O)Nc2ccc(S(=O)(=O)NC3=NCCCCC3)cc2)cc1	.	-14%	16µM*	.	.	23µM*
COc1ccc(OC)c(NC(=O)Cc2coc3ccc4ccccc4c23)c1	14%	1%	?	-12%	8%	13µM*
O=S(=O)(c1ccc(Cl)cc1)c1nc(-c2ccccc2F)oc1NCc1ccccc1	?	.	?	-1%	.	18µM*
